Assay outcomes: PubChem BioAssay, National Center for Advancing Translational Sciences (NCATS)
TDP1 cell CPT = growth inhibition of DT40 Tdp1-/-;hTDP1 cells with camptothecin (screen for TDP1 inhibitors). chicken DT40 Tdp1-/-;hTDP1 cells + 20 nM CPT, ATP luminescence, 48 h. Potency, µM (titrated, usually from 46.2 µM), for the others: at the highest dose activity change, negative = growth inhibition, hits mostly inhibitors. actives 12% (n = 420,000). AID 686979; further: potency means the concentration at half of the fitted maximal effect; nearly all actives have a fitted effect of over 55% in size
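Cell growth measured by CellTiter-Glo luminescence after a minimum 48 h, 37 C compound exposure with 20 nM CPT in Tdp1-knockout DT40 cells stably expressing hTDP1, seeded 400/well; qHTS titration format.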
HT1080NT lethal = kills 2HG-producing HT-1080-NT fibrosarcoma cells; HT-1080-NT fibrosarcoma viability, CellTiter-Glo ATP luminescence, 48 h; Potency, µM (highest dose often 46.1 µM), inactives show at the top dose activity, negative = less viability, most hits filed as cytotoxic; actives 1.6% (n = 360,000); AID 686970;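 further: NT is the 2HG producing partner of a matched IDH1 knockdown line; potency means the concentration at half of the fitted maximal effect; 0% = DMSO-treated cells and -100% = media-only wells without cells; nearly all actives have a fitted effect of over 55% in size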
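HT-1080-NT fibrosarcoma cells (2HG-overproducing), 750 cells/well in RPMI with 5% FBS, dosed after 2 h and incubated 48 h at 37C. CellTiter-Glo luminescence normalized to DMSO and no-cell wells; concentration-response curves fitted and classed.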
IL-1B inflam inh = inflammasome signaling inhibition, IL-1 beta readout; AID 743279; actives 4.7% (n = 360,000); THP-1 LPS/ATP IL-1B secretion, AlphaLISA, 16 h; stronger effect = lower value; activity change, % at 57.5 µM; in the data active means activity change below about -50%; inconclusive means mostly about -30% to -49%
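Secreted IL-1B measured by AlphaLISA bead assay after 16 h compound exposure of THP-1 cells; compounds (final up to 57.5 uM) added 1 h before LPS (250 ng/mL) and ATP (1.25 mM) stimulation; lower signal means less secretion.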
DT40 TDP1 no CPT = qHTS for Inhibitors of human tyrosyl-DNA phosphodiesterase 1 (TDP1): qHTS in cells in absence of CPT; AID 686978, 2013; actives 15% (n = 420,000); Potency, µM (highest dose often 46.2 µM), inactives show top-dose activity change, negative = growth inhibition, most hits filed as inhibitors; DT40 Tdp1-/- hTDP1 cells, no CPT, ATP luminescence, 48 h; further: potency means the concentration at half of the fitted maximal effect; nearly all actives have a fitted effect of over 55% in size
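Compound effects on proliferation are scored in DT40 Tdp1-/-;hTDP1 cells in the absence of CPT. ATP levels (CellTiter-Glo luminescence) are recorded after a ≥48 hr, 37 °C incubation.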
HT1080 IDH1KD tx = toxicity to HT-1080 IDH1 knockdown cells (counter line); HT-1080 IDH1 knockdown viability, ATP luminescence, 48 h; Potency, µM (series often up to 46.1 µM), for inactives: at the highest dose activity, negative = toxicity, usual class: cytotoxic; actives 2% (n = 360,000);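 further: potency means the concentration at half of the fitted maximal effect; 0% = DMSO wells and -100% = cell-free medium wells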
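In this qHTS, HT-1080 cells depleted of IDH1 are exposed for 48 h at 37 °C to compound titrations. Toxicity is scored from CellTiter-Glo luminescence, with DMSO as full viability and medium alone as none.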
Numbers without * were called inactive; [ ] = another dose, or the depositor's remark. Rows were chosen to be rich in hits. Some 19% of all compounds tested hit in one or more screens of this group. Unless noted, the call rests on the fitted dose curve; in most records, active means well fitted curve in the direction sought with a large enough effect; inconclusive means small, poorly fitted or top-dose-only effect, or another doubt; inactive means no such curve, though single readings can be large; an effect the other way counts as inactive or inconclusive. Unless noted, on the % scale 0 is the no-effect control and ±100 the full control effect.

What do the screens show for `CCCn1c(SCC(=O)Nc2cc(C)on2)n[nH]c1=O`?
TDP1 cell CPT: 0%; HT1080NT lethal: 18%; IL-1B inflam inh: 13; DT40 TDP1 no CPT: -13%; HT1080 IDH1KD tx: 0%

Results for COc1cc(/C=N/NC2=NC(C)(C)Cc3ccccc32)cc(OC)c1OC ?
TDP1 cell CPT: inconclusive; HT1080NT lethal: 17%; IL-1B inflam inh: -7; DT40 TDP1 no CPT: 21µM*; HT1080 IDH1KD tx: -1%

Results for Cc1ccc(OCC(=O)Nc2ccc3nc(SCC(=O)N(C)c4ccccc4)sc3c2)cc1 ?
TDP1 cell CPT: inconclusive; DT40 TDP1 no CPT: 15µM*

What do the screens show for `Cc1ccc(C(=O)O/N=C(\N)c2cccc([N+](=O)[O-])c2)cc1`?
TDP1 cell CPT: -30%; HT1080NT lethal: 2%[9.24 µM]; IL-1B inflam inh: 1; DT40 TDP1 no CPT: -15%; HT1080 IDH1KD tx: -10%

What do the screens show for `COc1cc(CNC(=O)c2cnc3c(-c4cccc(C)c4)c(C)nn3c2C)cc(OC)c1OC`?
TDP1 cell CPT: 12µM*; DT40 TDP1 no CPT: 16µM*

Results for COc1ccccc1CNS(=O)(=O)c1ccc(NC(C)=O)cc1 ?
TDP1 cell CPT: -28%; HT1080NT lethal: -5%; IL-1B inflam inh: 23; DT40 TDP1 no CPT: inconclusive; HT1080 IDH1KD tx: -20%

How did Cc1cc(C)cc(Cn2c3ccc(NC(=S)NCc4ccccc4F)cc3c(=O)n2C)c1 do in these assays?
TDP1 cell CPT: inconclusive; HT1080NT lethal: -25%; IL-1B inflam inh: inconclusive; DT40 TDP1 no CPT: inconclusive; HT1080 IDH1KD tx: inconclusive

What do the screens show for `COc1ccc(C(CNC(=O)c2ccc(C)c(S(=O)(=O)N3CCCCC3)c2)N2CCCC2)cc1` (configuration not stated)?
TDP1 cell CPT: inconclusive; HT1080NT lethal: 1%; IL-1B inflam inh: -23; DT40 TDP1 no CPT: -20%; HT1080 IDH1KD tx: 2%

Results for CC1CCc2[nH]c3ccc(C(=O)N(C)CC(=O)Nc4ccccc4C(F)(F)F)cc3c2C1 (configuration not stated) ?
TDP1 cell CPT: inconclusive; HT1080NT lethal: -1%; IL-1B inflam inh: -16; DT40 TDP1 no CPT: inconclusive; HT1080 IDH1KD tx: 1%

Results for COc1cc(-c2cc3n(C)c(C)c(CCC(=O)NCc4ccccc4)c(=O)n3n2)cc(OC)c1OC ?
TDP1 cell CPT: 15µM*; DT40 TDP1 no CPT: -69%

How did CCOC(=O)c1c(C)[nH]c(N=Nc2ccccc2Cl)c1C do in these assays?
TDP1 cell CPT: inconclusive; HT1080NT lethal: 1%; IL-1B inflam inh: -15; DT40 TDP1 no CPT: inconclusive; HT1080 IDH1KD tx: -11%

Results for COC(=O)c1c(NC(=O)CN2CCC3(O)CCCCC3C2c2cc(OC)ccc2OC)sc(C)c1C (configuration not stated) ?
TDP1 cell CPT: 13µM*; HT1080NT lethal: -13%; IL-1B inflam inh: -1; DT40 TDP1 no CPT: 10µM*; HT1080 IDH1KD tx: -20%

How did Cc1ccc(OCC(=O)Nc2ccc3nc(SCc4ccccc4)sc3c2)cc1 do in these assays?
TDP1 cell CPT: -23%; DT40 TDP1 no CPT: inconclusive

Results for OC[C@@H]1CN(Cc2cccs2)C[C@H](n2cnc3c(NCc4ccc(F)cc4)ncnc32)O1 ?
TDP1 cell CPT: inconclusive; HT1080NT lethal: -3%; IL-1B inflam inh: -18; DT40 TDP1 no CPT: -29%; HT1080 IDH1KD tx: 0%

Results for S=C(Nc1cccc(Cl)c1Cl)NC1CCN(Cc2ccccc2)CC1 ?
TDP1 cell CPT: 21µM*; HT1080NT lethal: inconclusive; IL-1B inflam inh: -81*; DT40 TDP1 no CPT: inconclusive; HT1080 IDH1KD tx: inconclusive

Results for Cc1ccnc(NC(=O)C2CCCN(c3ncnc4c3nc3n4CCCCC3)C2)c1 (configuration not stated) ?
TDP1 cell CPT: -10%; HT1080NT lethal: -5%; IL-1B inflam inh: 24; DT40 TDP1 no CPT: inconclusive; HT1080 IDH1KD tx: 22%
